# Out of some 310,000 compounds screened, about 14,000 (4.5%) showed an effect of 50% or more. The effect is printed as a negative number. The sample holds strong results, similar compounds and a random draw of the others, so the mix is not that of the screen.
# Target: human ether-à-go-go-related gene (hERG) potassium channel (human, UniProt Q12809)
# Test: primary screen, population patch clamp on CHO cells stably expressing hERG; higher = less effect of the substance
# 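Also: peak tail current of the secondary pulse compared with the same well before compound.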
# Sequence of human ether-à-go-go-related gene (hERG) potassium channel (Q12809 whole entry, looked up): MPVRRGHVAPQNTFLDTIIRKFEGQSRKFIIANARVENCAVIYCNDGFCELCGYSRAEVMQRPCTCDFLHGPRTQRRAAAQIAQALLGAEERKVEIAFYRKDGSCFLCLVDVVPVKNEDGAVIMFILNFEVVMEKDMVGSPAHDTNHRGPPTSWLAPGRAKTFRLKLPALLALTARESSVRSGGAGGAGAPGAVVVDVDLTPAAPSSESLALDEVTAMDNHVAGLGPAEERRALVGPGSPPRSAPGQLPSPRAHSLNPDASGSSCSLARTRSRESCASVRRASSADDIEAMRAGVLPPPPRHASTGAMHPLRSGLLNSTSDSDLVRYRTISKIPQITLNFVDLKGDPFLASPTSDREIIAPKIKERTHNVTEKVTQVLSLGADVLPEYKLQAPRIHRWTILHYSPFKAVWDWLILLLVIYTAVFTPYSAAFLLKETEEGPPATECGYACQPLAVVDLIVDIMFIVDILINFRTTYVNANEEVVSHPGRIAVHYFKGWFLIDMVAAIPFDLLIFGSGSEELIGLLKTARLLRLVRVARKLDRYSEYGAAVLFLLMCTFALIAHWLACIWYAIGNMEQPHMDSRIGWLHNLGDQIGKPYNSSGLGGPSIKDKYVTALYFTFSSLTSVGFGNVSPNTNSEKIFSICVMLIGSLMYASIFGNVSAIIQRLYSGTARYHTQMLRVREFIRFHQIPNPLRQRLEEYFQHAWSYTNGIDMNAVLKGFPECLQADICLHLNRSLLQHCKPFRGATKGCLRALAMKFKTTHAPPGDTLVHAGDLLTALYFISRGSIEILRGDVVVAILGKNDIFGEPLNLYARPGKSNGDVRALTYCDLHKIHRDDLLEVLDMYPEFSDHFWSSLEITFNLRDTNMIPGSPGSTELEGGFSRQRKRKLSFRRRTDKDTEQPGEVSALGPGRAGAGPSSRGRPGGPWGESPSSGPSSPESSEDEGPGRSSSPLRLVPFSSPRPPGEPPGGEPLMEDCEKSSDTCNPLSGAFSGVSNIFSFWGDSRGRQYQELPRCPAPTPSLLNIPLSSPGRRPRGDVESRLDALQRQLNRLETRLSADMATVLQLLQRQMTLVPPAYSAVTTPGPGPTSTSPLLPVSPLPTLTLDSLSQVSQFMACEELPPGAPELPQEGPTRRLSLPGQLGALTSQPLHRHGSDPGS
row,Compound,"hERG current change (%, negative = inhibition) at 10uM"
1,CCOc1ccc(C(=O)Nc2ccccc2N2CCCC2)cc1,-22.8%
2,CC1=Nc2ccccc2N=C(NC(=O)/C=C/C(=O)O)C1c1ccccc1 (stereo not drawn),2.53%
3,Cc1ccc(Nc2nc(N)nc(CN3CCc4ccccc4C3)n2)cc1,-72.2%
4,Cc1cc(N2CCC(C)CC2)nc2cccc(O)c12,-28.7%
5,Cc1c(C)n(CC(O)CNCCO)c2ccccc12.O=C(O)C(=O)O (stereo not drawn),5.33%
6,CC(C)N1CC(C(=O)O)CC1=O (stereo not drawn),19%
7,CCCCCc1nnc(NC(=O)c2cccc(S(=O)(=O)N3CCOCC3)c2)s1,-41.8%
8,CCc1cc(CNC(=O)c2cccc(OC3CCN(S(C)(=O)=O)CC3)c2)on1,-70.3%
9,Cc1nc2ccccc2nc1CN1CCN(Cc2ccc(F)c(F)c2)C(CCO)C1 (stereo not drawn),-40.4%
10,COc1ccc(N2CCN(C(=O)NC3CC(=O)N(c4ccc(OC)cc4)C3)CC2)cc1 (stereo not drawn),-35.9%
11,CCOc1ccc(OCCN2CCCCC2)cc1.O=C(O)C(=O)O,-21.7%
12,COC(=O)CN(c1ccc(Cl)cc1C)S(C)(=O)=O,13.9%
13,Clc1ccc(OCCCn2ccnc2)c(Br)c1.O=C(O)C(=O)O,-18.6%
14,C1=C(CCNc2ncnc3c2cnn3-c2ccccc2)CCCC1,8.79%
15,O=C(O)c1cc2n(n1)CCN(Cc1ccccc1Cl)C2=O,8.71%
16,COc1ccc(S(=O)(=O)NCC2CCCN(C(=O)c3ccccc3)C2)cc1 (stereo not drawn),8.3%
17,Cc1cc(-c2nnc(CCC(=O)NCc3ccc(OC(F)(F)F)cc3)o2)no1,3.05%
18,Cn1c(CSCc2ccc(F)cc2)nnc1SCC(=O)Nc1cccc(C(=O)O)c1,9.71%
19,CCOC(=O)C1CCCN(Cc2nc(Cc3cccc(F)c3)no2)C1 (stereo not drawn),-6.6%

row,Compound,"hERG current change (%, negative = inhibition) at 10uM"
1,Clc1ccc(-[n+]2c(-c3cccc(Br)c3)[nH]c3nc4ccccc4nc32)cc1,13.5%
2,C1CCc2c(nc3nnnn3c2N2CCOCC2)C1,-3.03%
3,COc1cc(C2=NOC(C(=O)NC3CCCCC3)C2)cc(OC)c1OC (stereo not drawn),-8.08%
4,CCOC(=O)c1oc2cc(O)c(CC)cc2c(=O)c1-c1cscn1,2.56%
5,O=C(Cc1ccc(NS(=O)(=O)c2ccc(F)cc2)cc1)NCc1ccccc1,-16.4%
6,Cc1ccc(C(=O)COc2cc(O)c3c(=O)cc(-c4ccccc4)oc3c2)cc1,24.6%
7,CCc1cccc(C)c1NC(=S)NCc1ccccc1,0.76%
8,CCOC(=O)N1CCN(Cc2nc(N)nc(Nc3ccc(C)cc3)n2)CC1,-57.2%
9,CCOc1ccc(C(=O)Nc2ccccc2N2CCOCC2)cc1,-5.52%
10,CN(C)Cc1ccccc1Cc1ccccc1.O=C(O)/C=C\C(=O)O,-10.1%
11,COc1ccccc1/C=C/CN1CCSCC1,-3.74%
12,COC(=O)C(C)n1cnc2c(nnn2-c2cccc(Cl)c2)c1=O (stereo not drawn),-13.4%
13,O=C(O)C1C2CCC(O2)C1C(=O)Nc1ccc(F)c(F)c1 (stereo not drawn),26.5%
14,COc1ccc(OC)c(NC(=O)Cc2coc3ccc4ccccc4c23)c1,0.772%
15,O=C(NC(=S)NCc1ccccc1)c1ccc(Br)o1,-7.42%
16,Cc1cc(Br)ccc1OCCN1CC(C)OC(C)C1.O=C(O)C(=O)O (stereo not drawn),-17.8%
17,COc1ccc(-c2cc(C3CCN(Cc4cccc(C(F)(F)F)c4)CC3)[nH]n2)cc1,-55.2%
18,NC(=O)c1ccc(CN2CCC(Cc3ccccc3)CC2)cc1,-57.1%
19,COc1cc2ncc(S(=O)(=O)c3ccccc3)c(N3CCC4(CC3)OCCO4)c2cc1OC,-80.8%

row,Compound,"hERG current change (%, negative = inhibition) at 10uM"
1,Cc1cc(C)cc(NC(=S)NCC2CCN(C(C)c3ccccc3)C2)c1 (stereo not drawn),-63.3%
2,Cc1ccc(-c2c(NC(=O)c3ccco3)oc3ccccc3c2=O)cc1,10.1%
3,CN(C)S(=O)(=O)NCC1CCCN(Cc2cc3ccccc3s2)C1 (stereo not drawn),-6.37%
4,COc1ccc(NC(=S)N2CCN(C(=O)c3ccco3)CC2)cc1OC,14.6%
5,CC(C)(Oc1ccc(Cl)cc1)C(=O)NCC(c1ccco1)N1CCCCC1 (stereo not drawn),-20.2%
6,O=C1CC2(CCN(C(=O)c3ccc(F)cc3)CC2)Oc2ccccc21,-76%
7,COc1cccc(NC(=O)CSc2nc(=O)n(CCN(C)C)c3c2CCCC3)c1,-49.9%
8,COc1ccc(S(=O)(=O)N2CCCOC2CNC(=O)C(=O)NC2CCCC2)cc1 (stereo not drawn),4.51%
9,CCOc1cc(C(=O)N2CCc3cc(OC)c(OC)cc3C2)ccc1OC(F)F,-35.7%
10,O=C(O)c1cccc(CSc2nnc(-c3ccc(Cl)cc3)o2)c1,12.5%
11,CN(C)CCc1nn[nH]n1,-0.456%
12,CCOC(=O)[C@@H]1[C@H]2COc3cc(OC)ccc3[C@@H]2N2C(=O)N(c3cccc(C)c3)C(=O)[C@@]12C,-5.14%
13,Cc1ccc(C)c(N2CCN(C(=O)CCCn3ncn4c(cc5occc54)c3=O)CC2)c1,-63.4%
14,CCCCC(CC)C(=O)Nc1cc(C(=O)NCCC)ccc1N1CCC2(CC1)CC(c1ccccc1)=NO2 (stereo not drawn),-64.6%
15,COc1cc(CCC(=O)N2CCN(c3ncccn3)CC2)cc(OC)c1OC,11.8%
16,CC(NC(=O)C1C(=O)N(CCO)C2(C)CC1c1ccccc1O2)c1ccccc1 (stereo not drawn),-14.4%
17,Cc1ccccc1CN1CCC(Oc2ccc(C(=O)N3CCCC3)cc2)CC1,-13.7%
18,CN(C)CC(C)(C)CNC(C(=O)Nc1ccc(Cl)cc1C(F)(F)F)c1ccccc1 (stereo not drawn),-76.9%
19,CN(C)CCN(Cc1ccccc1)C(=O)[C@H](Cc1ccccc1)N1C(=O)c2ccccc2C1=O,-30.1%

# Reference: PMC4336329 (PLoS ONE, 2015)
